hgDAF-12 ag = activates the H. glycines DAF-12 receptor ligand-binding domain | HEK293 GAL4-hgDAF12 UAS-luciferase reporter, agonist luminescence; normalized to butyrate control | activation, % at 6.8 µM | 370,000 compounds, 1.8% hits;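 active means activation above a cutoff set at the mean of all screened compounds plus 3 SD, cut at about 10% in these data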;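 further: 0% = DMSO wells and 100% = sodium butyrate wells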
hcDAF-12 act = activators of H. contortus DAF-12 nuclear receptor; activation, % at 6.8 µM; HEK293 hcDAF-12 lit1-tk-luc reporter, luminescence; 0% DMSO, 100% Δ7-dafachronic acid; AID 652067; 370,000 compounds, 1.4% hits;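 active means activation above the mean of all tested compounds plus 3 SD, cut at about 5.5% in these data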;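 further: 100% = response to 3 µM Δ7-dafachronic acid high control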
ssDAF-12 act = activates DAF-12 receptor from parasite S. stercoralis; HEK293 ssDAF-12/GRIP1 lit1-tk-luc reporter, luminescence; % of 3 µM dafachronic acid response; activation, % at 6.8 µM; 370,000 compounds, 1% hits; AID 652126;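 active means activation above the mean over all tested compounds plus 3 SD, cut at about 0.9% in these data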;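 further: 0% = DMSO-only wells and 100% = 3 µM delta7-dafachronic acid wells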
DAX1 inh-1 = blocks DAX1 repression of SF-1 activated StAR promoter; 370,000 compounds, 1.1% hits; HEK293T StAR-luciferase reporter, SF-1/DAX-1 repression relief; inhibition, % at 6.8 µM;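 active means inhibition above the mean over all tested compounds plus 3 SD, cut at about 3.6% in these data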;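 further: 0% = DAX-1 cells with DMSO and 100% = cells lacking DAX-1 with DMSO; higher inhibition means more luminescence from relief of DAX-1 repression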
DAX1 inh-2 = inhibitors of human orphan nuclear receptor DAX1 (NR0B1) | HEK293 Gal4-DAX1 luciferase reporter, luminescence | inhibition, % at 6.75 µM | 340,000 compounds, 0.99% hits;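 active means inhibition above the mean over all tested compounds plus 3 SD, cut at about 4.2% in these data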;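 further: 0% = DAX1-transfected cells with DMSO and 100% = empty-vector control cells with DMSO; inhibition shows as a rise in luminescence from relieved DAX1 repression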
Target sequence (P51843 207-470 limits assumed): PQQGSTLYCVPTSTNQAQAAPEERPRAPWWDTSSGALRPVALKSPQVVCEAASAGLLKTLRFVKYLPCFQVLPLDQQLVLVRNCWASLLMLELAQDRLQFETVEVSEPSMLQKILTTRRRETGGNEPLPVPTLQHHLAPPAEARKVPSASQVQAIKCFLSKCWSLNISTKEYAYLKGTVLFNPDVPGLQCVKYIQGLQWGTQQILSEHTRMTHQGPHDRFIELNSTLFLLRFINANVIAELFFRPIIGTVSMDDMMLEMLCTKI
hgDAF12 ag = hgDAF-12 agonism, confirmation assay. shares compounds with hgDAF-12 ag. HEK293 GAL4-hgDAF12 luciferase reporter, agonist mode; percent of butyrate response. AID 743050. activation, % at 6.8 µM. 3,300 compounds, 80% hits;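 active means mean activation over triplicate wells above the hit cutoff derived from the earlier primary screen, cut at about 11% in these data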;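 further: 0% = DMSO low control and 100% = 2 mM sodium butyrate high control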
LXRb DAF12 ctr = activates human LXR-beta, counter-screen for DAF-12 agonists | activation, % at 6.8 µM | shares compounds with hgDAF-12 ag | HEK293 Gal4-LXR luciferase reporter, 24 h | 3,300 tested, under 10 active | AID 743051;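 active means mean activation of the triplicate above a set limit carried over from the primary screen, none filed active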
The depositor's hits bear a star; · = not tested or not shown. In the library only some 4.1% were active in any assay of this set; here they are far more common.

SMILES | hgDAF-12 ag | hcDAF-12 act | ssDAF-12 act | DAX1 inh-1 | DAX1 inh-2 | hgDAF12 ag | LXRb DAF12 ctr
COc1ccc(/C=C/C2=Nc3ccccc3NC(C)(C)C2)cc1OC | 16* | 6 | 1.0* | 2 | 3 | 7 | 0
CC(C)(C)c1ccc(-c2noc(-c3ccno3)n2)cc1 | 13* | 5 | 0.9* | 2 | 8.3* | 15* | 1
O=C(Nc1ccc2c(c1)OCCO2)NC1CCCCC1 | 13* | 5 | 1 | 2 | 0 | 16* | 1
CCCCCCn1cc(CN2CC(N3CCN(C)CC3)CS2(=O)=O)nn1 (stereo unspecified) | 1 | 1 | 0 | 2 | · | · | ·
COc1ccc(C(=O)O/N=C(\N)c2cccc(C)c2)cc1OC | 2 | 0 | 0 | 0 | 3 | · | ·
COc1ccc2nc(NC(=O)c3ccc(F)cc3)sc2c1 | 14* | 0 | 0 | 2 | 4.7* | 13* | 1
COCc1cc(N2CCN(C(=O)OC(C)(C)C)C[C@H]2C)ccc1N1CC[C@@H](O)C1 | 1 | 2 | -2 | -2 | · | · | ·
COc1ccc(CNS(=O)(=O)/C=C/c2ccc(F)cc2CNC(=O)OC(C)(C)C)cc1 | -3 | -2 | -2 | -2 | · | · | ·
O=C(Nc1ccccc1C(F)(F)F)OC1CCC12CCC(c1ccccc1)CC2 (stereo unspecified) | -1 | 0 | -2 | 0 | · | · | ·
